A selection: hits, their analogues and other compounds. The true share with any hit is near 9.4%.
ELG1 repair inh – qHTS screen for small molecules that inhibit ELG1-dependent DNA repair in human embryonic kidney (HEK293T) cells expressing luciferase-tagged ELG1. Potency, µM (highest dose often 46.1 µM), inactives show top-dose activity change, negative = inhibition, hits mostly inhibitors. 330,000 tested, 2.3% active. HEK293T ELG1-luciferase reporter, luminescence, 16 h; DNA damage induced by 5-fluorouridine; also: % is scaled to controls: 0 for no effect and ±100 for the full control effect; nearly all actives have a fitted effect of over 55% in size
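Overnight (16 hr) co-exposure of 2,000 cells/well to 5-fluorouridine and compound at 37 °C preceded detection. Luciferase was quantified via ONE-Glo luminescence; loss of signal denotes inhibition.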
Rab9 promoter act – qHTS Assay for Rab9 Promoter Activators; Huh7 Rab9 promoter-luciferase reporter, luminescence, 24 h; Potency, µM (doses to about 9.22 µM), without a hit: top-dose activation, negative = inhibition, hits mostly activators; AID 485297, 2010; 320,000 tested, 2.8% active; also: % of control where 0% means no effect; nearly all actives have a fitted effect of over 60% in size
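Huh7 reporter line, Rab9 promoter upstream of luciferase. Compound exposure 24 h at 37 °C in reduced-serum medium with 10% FBS. Read-out: luminescence.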
NPC1 prom act – qHTS Assay for NPC1 Promoter Activators; Huh7 NPC1 promoter luciferase reporter, 24 h; Potency, µM (doses to about 9.22 µM), for the others: at the highest dose activation, actives largely listed as activators; 320,000 tested, 2.4% active; AID 485313, 2010; also: % of control where 0% means no effect; nearly all actives have a fitted effect of over 60% in size
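In 1536-well qHTS, Huh7 cells harboring an NPC1 promoter–luciferase construct received compound for 24 h; activation was quantified by luminescence following luciferase reagent addition.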
ELG1 genotoxic – qHTS screen for small molecules that induce genotoxicity in human embryonic kidney (HEK293T) cells expressing luciferase-tagged ELG1; HEK293T ELG1-luciferase reporter, luminescence, 16 h; 330,000 tested, 1.3% active; AID 504466, 2011; Potency, µM (titrated, usually from 46 µM), without a hit: at the highest dose activity change, positive = activation, usual class: activators; also: % of control where 0% means no effect; nearly all actives have a fitted effect of over 60% in size
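Luminescence read-out: rising ELG1-luciferase signal, reflecting elevated ELG1 protein under genetic stress, flags genotoxic compounds. Cells were treated for 16 hr at 37 °C before ONE-Glo detection.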
FLuc modulator – qHTS profiling assay for firefly luciferase inhibitor/activator using purifed enzyme and Km concentrations of substrates (counterscreen for miR-21 project) | 360,000 tested, 6.9% active | AID 588342, 2011 | purified FLuc, Km substrates, luminescence inhibition | Luciferin 4-monooxygenase (Photinus pyralis), P08659 | Potency, µM (doses to about 57.5 µM), inactives show at the highest dose activity change, negative = inhibition, usual class: inhibitors;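 also: plate controls were vehicle for no effect and reference inhibitor for full effect; nearly all actives have a fitted effect of over 55% in size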
Target sequence (P08659 whole entry, looked up): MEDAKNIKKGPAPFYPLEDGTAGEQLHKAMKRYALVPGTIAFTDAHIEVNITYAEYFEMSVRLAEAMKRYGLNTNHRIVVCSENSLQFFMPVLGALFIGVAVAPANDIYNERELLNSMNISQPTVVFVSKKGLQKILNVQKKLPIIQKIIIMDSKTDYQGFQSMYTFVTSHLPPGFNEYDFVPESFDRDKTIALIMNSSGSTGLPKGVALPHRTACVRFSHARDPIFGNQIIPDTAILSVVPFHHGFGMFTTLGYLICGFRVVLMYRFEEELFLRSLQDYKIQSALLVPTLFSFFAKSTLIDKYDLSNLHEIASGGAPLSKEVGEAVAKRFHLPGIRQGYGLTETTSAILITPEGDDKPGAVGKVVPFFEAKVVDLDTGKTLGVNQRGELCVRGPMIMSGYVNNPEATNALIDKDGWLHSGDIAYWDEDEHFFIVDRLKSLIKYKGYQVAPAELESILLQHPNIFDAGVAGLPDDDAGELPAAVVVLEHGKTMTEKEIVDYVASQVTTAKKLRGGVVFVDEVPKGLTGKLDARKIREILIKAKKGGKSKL
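Purified P. pyralis luciferase (10nM final) with 10uM D-luciferin and 10uM ATP (Km levels) in 50mM Tris acetate pH 7.5, 10mM Mg acetate, 0.01% Tween-20, 0.05% BSA; qHTS 6-point titration, ~60 µM downward; luminescence read.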
SMN2 splice enh – qHTS Assay for Enhancers of SMN2 Splice Variant Expression; HEK293 SMN2-luciferase splicing reporter, luminescence, 30-36 h; Potency, µM (doses to about 46.1 µM), for the others: at the top dose activity change, positive = activation, hits mostly activators; 210,000 tested, 2.8% active; AID 1458, 2008; also: % of control where 0% means no effect; nearly all actives have a fitted effect of over 55% in size
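qHTS luciferase splicing reporter: luminescence rises when SMN2 exon 7 is included in transfected HEK293 cells. Compound exposure lasted 30-36 h at 37C, with 4.5 mM final sodium butyrate as control, followed by a ONE-Glo read.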
* marks the source's active call; other numbers are inactive results; ? = inconclusive; . = no result given; [ ] = remark or other dose. Calls follow the shape of the dose curve; as a rule, active = well fitted curve in the direction sought with a large enough effect; inconclusive = small, poorly fitted or top-dose-only effect, or another doubt; inactive = no such curve, though single readings can be large; an effect the other way counts as inactive or inconclusive. Potency is read from the fitted curve at half-maximal effect.

SMILES | ELG1 repair inh | Rab9 promoter act | NPC1 prom act | ELG1 genotoxic | FLuc modulator | SMN2 splice enh
CCOc1cc(/C=C2/SC(=S)N(CC(=O)O)C2=O)ccc1OC(=O)c1cccs1 | 3.3% | 10.4% | 4.5% | -2.4% | 16.9µM* | .
COc1ccc(-c2nn(-c3ccccc3)cc2C(=O)O)cc1OC | 12.9% | 8.2% | 3.5% | 7.0% | 15.1µM* | 3.3%
COC(=O)CC1C(=O)NCCN1C(=O)CSc1nnc(Nc2ccc(C)cc2)s1 (configuration not stated) | 6.2% | 2.0% | 0.5% | 7.2% | 16.9µM* | 4.9%
COC(=O)N/N=C/c1cc(N=Nc2ccccc2Cl)ccc1O | ? | ? | ? | 5.1% | 6.01µM* | .
Cc1ccc(NC(=O)Cn2c(=O)n(-c3ccc(Cl)c(Cl)c3)c(=O)c3c(C)c(C)sc32)c(C)c1 | . | . | . | . | 3.6% | -1.8%
O=C(Nc1ccccc1)Nc1ccc2ncoc2c1 | ? | ? | ? | ? | 12µM* | 11.2µM*
Cc1nn(-c2ccccc2)c2sc(C(=O)N3CCCCC3)cc12 | . | . | . | . | 19µM* | ?
O=C(Nc1ccc(N2CCCC2)c(Cl)c1)c1ccco1 | ? | 0.501µM* | 1.41µM* | ? | 4.78µM* | 6.31µM*
CCC(C)(C)c1ccc(OCCCC[n+]2ccccc2)c(C(C)(C)CC)c1 | 18.3µM* | -10.8% | -18.8% | -8.5% | 2.3% | -67.9%
CN1CCN(c2ccc(NC(=O)c3ccco3)cc2Cl)CC1 | ? | 0.631µM* | 0.398µM* | 8.2µM* | 4.78µM* | .
CCOC(=O)c1cc(-c2ccc(F)cc2)n(CCC(=O)Nc2cc(OC)cc(OC)c2)c1C | . | . | . | . | -7.4% | .
Cc1ncc(CO)c(/C=N/NC(=O)c2ccc(O)cc2)c1O | 13.1% | -0.6% | -4.0% | 0.4% | ? | ?
O=C(NCc1cccs1)c1nn(-c2ccccc2F)nc1CO | . | . | . | . | 5.6% | -59.1%
Cc1ccc(-c2nnc(SCC(=O)NCCC(C)C)nc2-c2ccc(C)cc2)cc1 | . | . | . | . | -14.5% | .
COc1ccccc1N1CCN(C(CNC(=O)C(=O)NCc2ccc(F)cc2)c2cccnc2)CC1 (configuration not stated) | . | . | . | . | -14.7% | .
CC(C)(C)c1ccc(/C=N/NC(=O)c2ccccn2)cc1 | ? | 0.891µM* | 0.316µM* | ? | 0.379µM* | .
Cc1cccc(N2CCN(C(c3ccc(F)cc3)c3nnc(-c4ccccc4)o3)CC2)c1C (configuration not stated) | . | . | . | . | -11.5% | -22.2%
CCOC(=O)c1ccc(Nc2cc(-c3ccccc3)nc(C)n2)cc1 | . | . | . | . | -6.7% | .
O=C(/C=C/c1ccc(OCCCF)cc1)Nc1ccnc(-c2ccncc2)n1 | ? | -1.1% | -0.1% | -9.0% | ? | -85.3%
Brc1ccc(-c2csc(N/N=C/c3ccco3)n2)cc1 | ? | ? | ? | 4.0% | ? | ?
C(#CC1CCCC1)c1ccc2c(c1)COc1c3ccccc3nn1-2 | ? | 1µM* | 0.891µM* | ? | 3.01µM* | .
O=C(/C=C/c1ccc2ccccc2c1)c1ccoc1 | ? | ? | ? | 6.1% | 0.536µM* | -4.6%
O=C(O)CCc1ccc(-c2ccc(Cl)cc2)n1-c1cccc(C(F)(F)F)c1 | . | . | . | . | ? | -9.4%
Cc1ccc(/C=C/c2nnc(-c3ccccc3)o2)cc1 | ? | 1.12µM* | 0.891µM* | ? | 5.36µM* | ?
Cc1ccc2c(c1)c(=O)c1ccccc1n2CCCC(=O)Nc1cc(Cl)ccc1C | . | . | . | . | 2.7% | 15.8%
SMILES | ELG1 repair inh | Rab9 promoter act | NPC1 prom act | ELG1 genotoxic | FLuc modulator | SMN2 splice enh
NC(=O)NNC1=Nc2cccc3cccc1c23 | -11.3% | 0.0% | -12.3% | -5.8% | 1.8% | -4.4%
N/C(=N\OC(=O)c1ccc(F)cc1)c1ccccc1 | ? | ? | ? | ? | 0.169µM* | 5.3%
Cc1cccc(-c2noc(-c3ccno3)n2)c1 | ? | ? | 28.5% | ? | 21.3µM* | .
CCC(C)n1c(S(=O)(=O)O)nc2ccccc21 (configuration not stated) | 28.7% | 8.7% | 3.1% | 0.6% | -0.3% | 2.5%
COc1ccc(NC(=O)CCn2nc(-c3ccccc3OC)c3c(C)cc(C)nc32)cc1 | . | . | . | . | -18.6% | 3.1%
Cc1ccc(-c2cc(C(=O)NCc3cnn(C)c3C)c3cc(Br)ccc3n2)cc1 | 10.7% | 1.4% | 18.3% | 5.6% | 2.13µM* | 14.9%
CC(=O)Nc1ccccc1OCC(=O)c1ccc2c(c1)OCO2 | ? | 3.16µM* | 3.55µM* | ? | -7.8% | .
COCCn1c(C)cc(C(=O)CSc2nc(C)c(C)c(C)n2)c1C | ? | 0.1% | -5.9% | 0.2% | -18.6% | -24.3%
CC(C)(C)OC(=O)NCCCCC1=CC2=CC(=O)C(C)(OC(=O)C3CCCC3)C(=O)C2=CO1 (configuration not stated) | . | . | . | . | . | 15.1%
CCN(CC)CCCN1C=C2C(=O)C(C)(OC(=O)c3cccs3)C(=O)C=C2C=C1CCCC(=O)OC (configuration not stated) | . | . | . | . | . | -9.7%[9.22 µM]
CCN(c1ccccc1)c1ncnc2c1cnn2-c1ccccc1 | ? | ? | ? | 20.6µM* | 19µM* | -59.0%
CCOc1ccc(C(C)NC(=S)NC2CCCCC2)cc1OCC (configuration not stated) | 23.1µM* | 1.2% | -3.2% | -7.8% | -2.1% | -32.7%
COc1ccc(-c2cn3cccc(C)c3n2)cc1F | ? | 2.51µM* | ? | 4.61µM* | 6.01µM* | 5.62µM*
CCOC(=O)c1c(C)c(-c2ccccc2)n(CC(=O)NC2CCCCC2)c1C | . | . | . | . | -1.8% | 4.8%
Fc1ccccc1Cc1cn2cc(-c3ccc(Cl)cc3)nc2s1 | . | . | . | . | 0.301µM* | ?
CCOC(=O)c1sc(NCCNc2nc(C)c(C(=O)OCC)s2)nc1C | -2.1% | -2.5% | -4.0% | 0.7% | 1.0% | 13.9%
O=C(N/N=C/c1ccc([N+](=O)[O-])cc1)c1[nH]ncc1Br | ? | 1µM* | 2µM* | ? | ? | 11.2µM*
Cc1nc2ccc(S(=O)(=O)NCC(=O)N3CCCCC3)cc2s1 | -3.6% | -5.1% | -2.3% | 2.1% | -1.8% | -14.4%

Compound activity as filed in PubChem.
